In article PMC4336329 (PLoS ONE, 2015):
The whole screen tested about 310,000 compounds, of which about 14,000 (4.5%) showed an effect of 50% or more. Effects have a minus sign here. Shown is part of a subset that was picked to be rich in strong results.

Each compound was assayed against human ether-à-go-go-related gene (hERG) potassium channel (human, UniProt Q12809) (assay: primary screen, population patch clamp on CHO cells stably expressing hERG; higher = less effect of the substance).
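Also: peak tail current of the secondary pulse compared with the same well before compound.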

Chain of human ether-à-go-go-related gene (hERG) potassium channel (Q12809 whole entry, looked up): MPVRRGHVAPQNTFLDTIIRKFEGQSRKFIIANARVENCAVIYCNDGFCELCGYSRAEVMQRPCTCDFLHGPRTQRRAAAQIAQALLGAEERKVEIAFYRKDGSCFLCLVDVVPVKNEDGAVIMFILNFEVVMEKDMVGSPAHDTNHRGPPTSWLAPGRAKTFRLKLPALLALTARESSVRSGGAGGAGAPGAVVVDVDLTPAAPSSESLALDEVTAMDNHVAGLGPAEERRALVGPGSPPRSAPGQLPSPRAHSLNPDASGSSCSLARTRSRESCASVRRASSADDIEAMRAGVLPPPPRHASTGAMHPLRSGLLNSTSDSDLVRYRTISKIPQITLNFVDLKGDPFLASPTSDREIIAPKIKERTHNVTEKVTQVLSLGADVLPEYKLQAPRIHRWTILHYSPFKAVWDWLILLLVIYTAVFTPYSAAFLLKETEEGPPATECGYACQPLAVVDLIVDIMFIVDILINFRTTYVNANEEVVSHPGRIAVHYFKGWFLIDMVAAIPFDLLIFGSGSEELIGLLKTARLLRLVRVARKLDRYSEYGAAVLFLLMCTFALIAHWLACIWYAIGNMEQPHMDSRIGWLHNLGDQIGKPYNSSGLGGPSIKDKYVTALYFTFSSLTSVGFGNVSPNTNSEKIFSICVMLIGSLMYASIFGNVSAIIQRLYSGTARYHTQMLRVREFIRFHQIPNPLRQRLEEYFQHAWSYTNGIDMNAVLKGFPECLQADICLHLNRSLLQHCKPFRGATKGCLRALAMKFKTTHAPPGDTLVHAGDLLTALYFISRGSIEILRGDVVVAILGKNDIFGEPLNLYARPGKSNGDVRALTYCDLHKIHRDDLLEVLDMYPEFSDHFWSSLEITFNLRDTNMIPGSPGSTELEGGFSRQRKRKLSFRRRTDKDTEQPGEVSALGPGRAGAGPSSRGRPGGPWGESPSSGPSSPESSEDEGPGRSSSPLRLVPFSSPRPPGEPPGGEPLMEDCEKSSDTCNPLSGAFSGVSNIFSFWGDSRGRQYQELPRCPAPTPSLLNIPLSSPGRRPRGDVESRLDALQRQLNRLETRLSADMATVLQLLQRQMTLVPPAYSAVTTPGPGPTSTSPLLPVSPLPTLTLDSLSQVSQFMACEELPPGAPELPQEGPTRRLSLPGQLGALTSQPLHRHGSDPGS

SMILES	hERG current change (%, negative = inhibition) at 10uM [%]
Oc1c(Br)cc(C2N=C(c3ccccc3Cl)NO2)cc1Br (stereo not drawn)	-2.5
Clc1ccccc1OCCCCN1CCCC1	-29.6
O=C(C[n+]1cccc(C(=O)N/N=C/c2ccc(Br)cc2)c1)c1ccccc1	-56.5
CCOC(=O)c1ccc(CNC(=O)c2cc(COc3ccccc3SC)on2)o1	1.07
Cc1c(CCOC(=O)C23CC4CC(CC(C)(C4)C2)C3)sc[n+]1Cc1ccccc1.[Cl-]	-34.5
Cc1ccc(C(C#N)c2ccc3c(C(F)(F)F)cc(C(F)(F)F)nc3n2)cc1 (stereo not drawn)	11.1
Cn1c(CCN2CCN(c3ccccn3)CC2)nc2cc(NC(=O)COc3ccc([N+](=O)[O-])cc3)ccc21	-5.69
Cc1occc1-c1nnc(SCC(=O)Nc2nccs2)n1Cc1ccco1	-75.4
COc1ccc(C(=O)c2cc([N+](=O)[O-])ccc2N2CCOCC2)cc1	-23.5
COc1ccc(NC(=O)CN(C)CC(=O)Nc2sc3c(c2C#N)CCC3)cc1	0.0459
N=c1c(S(=O)(=O)c2ccc(Cl)cc2)cc2c(=O)n3ccccc3nc2n1Cc1ccco1	13.1
Cc1ccc(N(CC(O)CN2CCCCC2)S(=O)(=O)c2ccc(C)cc2)cc1 (stereo not drawn)	13.8
CCOC(=O)c1ccc(N2CN(CCc3ccccc3)CNC2=S)cc1	6.21
CCCS(=O)(=O)Nc1cccc(-c2cn3c(n2)SCC3)c1	-14.1
CC(=O)Nc1cccc(C(=O)OCCCOc2ccc(F)cc2)c1	18.8
Cc1ccc(-c2ccc(=O)n(CCC(=O)N3CCC4(CC3)OCCO4)n2)cc1	-64.5
CCN(CC)CCN(C(=O)c1ccc(C(C)=O)cc1)c1nc2ccc(Cl)cc2s1.Cl	-30.2
Cc1ccc(NC(=O)CCSc2nnc(C)o2)cc1	2.48
COc1ccc(CC(=O)NCc2nnc(SCC(=O)Nc3nccs3)n2-c2ccccc2)cc1	2.7

SMILES	hERG current change (%, negative = inhibition) at 10uM [%]
O=C(CCC(=O)N1CCOc2ccc(Cl)cc21)NCCCN1CCN(c2ccccc2F)CC1	-66.5
Cc1ncoc1C(=O)NC1CC(C)(C)Cc2c1cnn2-c1ccccc1 (stereo not drawn)	-20.5
CCCCNC(=O)N1CCN(c2ccnc3cc(Cl)ccc23)CC1	-78.2
Cc1c(C(=O)C(=O)NCCc2ccc(S(N)(=O)=O)cc2)c2ccccc2n1C	-13.4
Cc1ccc(-n2c(O)c(C=N)c(=O)n(-c3ccc(C)cc3)c2=O)cc1	-8.85
Cc1cccc(N2CCN(C(=O)c3cccc(N4C(=O)C5CC=CC(C)C5C4=O)c3)CC2)c1C (stereo not drawn)	-12.5
CC(C)(C)C(=O)Cn1ncc(N2CCOCC2)c(Cl)c1=O	-71.9
COc1ccc(OC)c(C(O)c2coc3ccc(O)c(CN4CCOCC4)c23)c1 (stereo not drawn)	-11.4
CCOc1ccccc1CNC(=O)C(C)n1nc(C)c2c(C)n(-c3ccccc3)nc2c1=O (stereo not drawn)	-65.4
Cc1c(C(=O)NCc2cccnc2)sc2nc(-c3ccc(F)cc3)cn12	-40.4
Cc1nc(CN2CCN(C(=O)c3ccc(C(C)(C)C)cc3)CC2)cs1.Cl	-3.25
COc1ccc(N2CCN(C(=O)COC(=O)Cc3cccc(OC)c3)CC2)cc1	-20
Cc1ccc(C(=O)NCc2ccc3c(c2)OCO3)cc1S(=O)(=O)N1CCCCC1	-26.4
CCOC(=O)C1CCN(S(=O)(=O)CCNC(=O)c2ccccc2)CC1	-2.78
COC(/C=C/Nc1ccc(OC)cc1)=C(C#N)C#N	-59.9
O=C(Nc1ccc(Nc2ccccc2)cc1)c1c(F)c(F)c(F)c(F)c1F	22.9
CCOC(=O)C1=C(CN2CCN(C(=O)c3ccco3)CC2)NC(=O)NC1c1ccc(F)cc1 (stereo not drawn)	-62.9
O=C(Nc1nnc(C2CC2)o1)c1ccc(S(=O)(=O)N2CCCc3ccccc32)cc1	-19.3
CC(=O)Nc1cccc(C(=O)Nc2ccccc2C(=O)O)c1	7.39

SMILES	hERG current change (%, negative = inhibition) at 10uM [%]
COc1ccc(C2=NN(C(=O)CSc3nnnn3C)C(c3ccco3)C2)cc1 (stereo not drawn)	3.05
COC(=O)C1C(O)=C(C=Nc2ccc3ccccc3c2)C(=O)CC1(C)C (stereo not drawn)	-8.23
Clc1ccccc1-c1nnc2sc(-c3cccs3)nn12	-4.57
CCOc1ccc(N2CC(C(=O)OCC(=O)c3ccc(OC)cc3)CC2=O)cc1 (stereo not drawn)	-56
COc1cc(OC)c(OC)cc1CNC(=O)c1cc(=O)c2ccccc2o1	8.48
C=C[C@@H]1C2=CCOC(=O)C2=CO[C@H]1O[C@@H]1O[C@H](CO)[C@@H](O)[C@H](O)[C@H]1O	20.1
O=C(C[n+]1cccc(CO)c1)Nc1nc2ccccc2s1.[Cl-]	-9.18
Cc1cc(C(F)F)n2nc(C(=O)Nc3ccc(S(=O)(=O)NC45CC6CC(CC(C6)C4)C5)cc3)nc2n1	-8.28
CCOc1ccc(N(C)S(=O)(=O)c2cc(-c3cc(C)no3)ccc2C(C)C)cc1	4.4
CC(SC#N)C(=O)C12CC3CC(CC(C3)C1)C2 (stereo not drawn)	-8.99
COc1ccc(C(CCNCc2ccc(F)cc2)c2ccc(F)cc2)cc1 (stereo not drawn)	-64.6
CC1CCN(c2ccccc2NC(=O)c2ccc(Br)o2)CC1	-0.73
CC(=O)C1CCN(Cc2ccccc2)CC1	20.5
COc1ccc(-c2cc(C(=O)NC3CC3)c3ccccc3n2)cc1	-64.5
c1ccc2c(c1)Oc1ccccc1S2	14.7
O=C(Cc1ccc(Cl)cc1Cl)NCC1(N2CCOCC2)CCCCC1	5.44
C=CCn1c(C)cc(C(=O)COC(=O)c2ccc3c(c2)NC(=O)CS3)c1C	4.69
Clc1ccc(CSc2nnc3c(n2)[nH]c2ccccc23)cc1	-1.62
COc1cccc(-c2ccc(NC(=O)C3CCCN(CCCn4nc(C)cc4C)C3)cc2)c1 (stereo not drawn)	-66
